According to PubChem BioAssay (NCI):
About 83,000 compounds went through this panel and 20% of them were active in at least one assay; those are over-represented in the sample as a whole.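 Cell lines were cultured in 96-well plates, exposed to a single compound concentration, and assessed for percent growth 48 hours later.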 The source made the active and inactive calls. The calls were made as follows: active = growth percent below 10; inactive = the rest.

These compounds were tested on HL-60(TB) leukemia (assay: NCI-60 one-dose screen, 48 h (100 = growth as untreated, 0 = no growth, -100 = all killed)). Conditions: 10 µM unless noted.

SMILES	growth
O=[N+]([O-])c1c(S(=O)(=O)O)cc2cc(S(=O)(=O)O)ccc2c1[N+](=O)[O-]	108% (inactive)
COc1cc(/C=C2\CCC/C(=C\c3cc(CN4CCCCC4)c(O)c(OC)c3)C2=O)cc(CN2CCCCC2)c1O	92.7% (inactive)
Cn1[nH]cc(/C=N/C(N)=O)c1=O	110% (inactive)
Cc1nc(Nc2ccc(NC(=S)Nc3ccccc3)cc2)c2ccccc2n1	86.4% (inactive)
OCc1cccc2ccccc12	93.5% (inactive)
COc1cc(OC)c2sc(-c3ccc(-n4cncc4-c4cc(OC)c(OC)c(OC)c4)cc3)nc2c1	30.3% (inactive)
Cc1cc(N/N=C/c2ccccn2)nc2ccccc12	-12.8% (active)
Cc1ccc2nc3nc4ccc[nH]c4cc3c2c1	124% (inactive)
O=C1C(Cl)=C(Nc2cccc3cc4ccccc4nc23)C(=O)c2ccccc21	47.8% (inactive)
Cc1cc2nc3c4cc(N)ccc4n(CCN(C)C)c3nc2cc1C	4.7% (active)
C=C1C(=O)O[C@H]2[C@H]1CC/C(Cn1cc(-c3cc(C(F)(F)F)cc(C(F)(F)F)c3)nn1)=C\CC[C@@]1(C)O[C@@H]21	-49.1% (active)
